Source: PubChem BioAssay (National Center for Advancing Translational Sciences (NCATS))
Shown are actives, neighbours in structure and some others; about 7.3% of the full set was active somewhere.
Vaccinia mCherry – inhibitors of vaccinia virus infection (mCherry reporter signal); Vaccinia virus mCherry reporter infection, fluorescence; Potency, µM (top dose mostly 36.5 µM), without a hit: at the highest dose activity change, negative = inhibition, most hits filed as inhibitors; 0.63% of 310,000 active; AID 720579; calls by dose curve; tested in A549 cells; further: potency means the concentration at half of the fitted maximal effect; nearly all actives have a fitted effect of over 35% in size
Vaccinia Venus – inhibitors of vaccinia virus (Venus reporter); Potency, µM (titrated, usually from 36.5 µM), inactives show at the top dose activity change, negative = inhibition, hits mostly inhibitors; 0.46% of 330,000 active; Vaccinia virus Venus reporter expression, fluorescence; AID 720580; calls by dose curve; tested in A549 cells; further: potency means the concentration at half of the fitted maximal effect; nearly all actives have a fitted effect of over 30% in size
FMDV inh – antivirals against foot and mouth disease virus; FMDV antiviral cell-based qHTS; Potency, µM (titrated, usually from 57.9 µM), without a hit: at the top dose activity change, negative = inhibition, actives largely listed as inhibitors; 1.2% of 410,000 active; AID 1159524; calls by dose curve; tested in HEK293T cells; further: read-out not given here; potency means the concentration at half of the fitted maximal effect; nearly all actives have a fitted effect of over 45% in size
HCMV antiviral – inhibitors of human cytomegalovirus. HFF cells, HCMV-luciferase reporter, 72 h; hits give low values. activity change, negative = inhibition, % at 57.5 µM. 4.5% of 410,000 active; in the data active means activity change below about -60%; inconclusive means no clear call, values can overlap the other calls; inactive means above about -39%
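Compounds were evaluated in HFFs infected with an HCMV luciferase reporter virus (MOI 1 PFU/cell). Luciferase in lysates collected 72 h post infection served as the replication measure.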
HCV inh – HCV inhibition; Huh7.5.1 HCVcc-Cre infection, luciferase reporter, 44 h; Potency, µM (titrated, usually from 41.8 µM), for the others: at the top dose activity change, negative = inhibition, most hits filed as inhibitors; 3.4% of 340,000 active; AID 651820; active means well fitted inhibition curve with a large enough effect; inconclusive means small, poorly fitted or top-dose-only effect, or another doubt; inactive means no such curve, though single readings can be large or run the other way; further: potency means the concentration at half of the fitted maximal effect
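Cells seeded at 1,000/well and cultured 4 h, then compounds added followed by HCVcc-Cre virus (~0.5 moi). After 44 h further culture, luciferase substrate was added, plates held 15 min at room temperature, and luminescence read for 15 sec.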
An asterisk follows results filed as active; i = inactive; ? = inconclusive; / = no result shown; + = active, no number; ! = not confirmed by another sample; [ ] = another dose, or the depositor's remark. On the % scale 0 is the no-effect control and ±100 the full control effect.

SMILES	Vaccinia mCherry	Vaccinia Venus	FMDV inh	HCMV antiviral	HCV inh
Cc1ccccc1-c1nc(CS(=O)(=O)CC(=O)Nc2c(C)cccc2C)c(C)o1	-21%	-20%	-30%	-78*	/
Cc1cc(=O)c(C(=O)N(C)CCc2ccccn2)c2n1-c1ccccc1SC(c1ccsc1)C2 (configuration not stated)	1%	16%	-7%	/	/
Cc1cc(C)cc(OCC(=O)NCC2(N(C)C)CCCCC2)c1	-4%	-5%	-20%	0	/
Cc1nc2scc(C)n2c(=O)c1S(=O)(=O)Nc1ccc(N2CCN(S(C)(=O)=O)CC2)cc1	-23%	-19%	?	-83*!	?
CCCOc1ccc(C2C(=O)N(C3CCCCCC3)CC(=O)N2CCC)cc1OC (configuration not stated)	-7%	-7%	-2%	-38	/
COc1ccccc1C(=O)N(Cc1ccco1)Cc1ccccc1F	-6%	-9%	-7%	?	/
O=C(Cc1ccc([N+](=O)[O-])cc1)Nc1ccc(Br)cn1	?	-19%	13%	-61*	-15%
Nc1ncnc2c1nc(-c1ccccc1)n2C1OC(CO)C(O)C1O (configuration not stated)	6%	0%	-9%	11	/
O=C(Nc1ccccc1Cl)c1ccc2c(=O)n3c(nc2c1)CCC3	25%	-10%	15%	27	-12%
CCC1CCCCN1C(=O)c1cc(COc2ccc(-n3cncn3)cc2)on1 (configuration not stated)	-3%	-20%	?	-61*	32µM*
CN(C)S(=O)(=O)c1ccc(Cl)c(C(=O)Nc2cccc3ncccc23)c1	-7%	-17%	-18%	15	-11%
O=C(Nc1cccn(Cc2c(Cl)cccc2Cl)c1=O)c1ccc(Cl)cc1Cl	/	/	?	-97*	11µM*
FC(F)(F)c1cccc(Nc2cc(-c3ccccc3)nc3ncnn23)c1	/	/	-16%	?	9%
Cc1ccc(C)c(Nc2cc(C(=O)NC3CCCCC3)c3ccccc3n2)c1	-11%	-4%	8%	18	/
CC(C)CC(O)(c1ccccc1)C(CN1CCOCC1)c1ccccc1 (configuration not stated)	-23%	-16%	-23%	?	6%
CCN(Cc1ccccc1)C(=O)Cn1c(=O)n(-c2cccc(C)c2)c(=O)c2c1c1cc(C)ccc1n2C	-7%	-2%	-9%	-18	/
CC1=C(C(=O)Nc2ccccc2)C(c2ccncc2)n2nc(SCc3ccccc3Cl)nc2N1 (configuration not stated)	-1%	-3%	-12%	2	/
Cc1cc(N=NC(=O)c2ccccc2O)c2ccccc2c1O	/	/	-18%	-73*	?
CC1CCN(C(=O)Nc2ccc3nc(-c4ccco4)c(-c4ccco4)nc3c2)CC1	-6%	7%	/	/	/
CC1(c2ccccc2)CC(C)(C)N(C(=O)c2cccc(Cl)c2)c2ccccc21 (configuration not stated)	-9%	-7%	3%	-72*	/
O=C(Cc1cccs1)N[C@@H]1C(=O)N2C(C(=O)[O-])=C(C[n+]3ccccc3)CS[C@H]12	-13%	-7%	-6%	/	/
Cc1cc(SCC(=O)N/N=C/c2ccc(O)cc2O)nc2ccccc12	1.1µM*	?	-25%	3	?
Cn1c(-c2ccccc2)cnc1SCC(=O)N1CCCc2ccccc21	-10%	-8%	-8%	?	0%
CCOC(=O)c1cc(CC)sc1NC(=O)C1CC(=O)NN1Cc1ccccc1 (configuration not stated)	?	-28%	-30%	23	5.6µM*
COCCCNC(=S)N1CCCN(c2nc3cc(C)c(C)cc3cc2C#N)CC1	-19%	-21%	23%	-36	22µM*
SMILES	Vaccinia mCherry	Vaccinia Venus	FMDV inh	HCMV antiviral	HCV inh
Cc1ccc(NC(=S)/C(C#N)=C2/Nc3ccccc3S2)cc1	?	?	?	-79*	/
Cc1ccc(-n2sc3cc(F)ccc3c2=O)c(C)c1	-13%	?	?	-70*	/
CCOC(=O)c1c(C)[nH]c(C(=O)N/N=C\c2ccccc2O)c1C	?	?	12%	-100*	?
CCOC(=O)CSC(=S)NC(=O)c1ccc(OC)cc1	i	-18%	-16%	-87*	20%
COc1ccc(CN2CC(C(=O)NCc3cccc(OC)c3)CC2=O)cc1 (configuration not stated)	-14%[1.46 µM]	-18%	-11%	-105*	-23%
COc1cc(/C=C/c2ccc3ccccc3n2)cc(OC)c1OC	?	-26%	/	/	/
O=C(N/N=C/c1ccc(O)cc1)Nc1cccc2nsnc12	10µM*	?	-2%	-27	?
CC(C)Oc1ccc(CNC(=O)Nc2ccc3c(c2)N(C)C(=O)c2ccccc2S3)cc1	?	?	?	-76*	/
O=C(Nc1nc(-c2ccc(Cl)cc2Cl)cs1)c1ccc(OCC2CCCO2)cc1 (configuration not stated)	i	4%	?	-63*	8.9µM*
Cc1c(-c2ccccc2)c(-c2ccc(OCCN(C)C)cc2)n2ccccc12	i	-1%	-2%	-74*	?
Cn1nnnc1Sc1ncnc2scc(-c3ccccc3Cl)c12	/	/	-10%	-73*	/
CCSc1nc(N)c(C#N)c(-c2ccccc2Cl)c1C#N	/	/	-25%	-63*	-28%
COc1ccc(C2=C(C(C)=O)Sc3nnc(-c4ccc(C)cc4)n3N2C(C)=O)cc1OC	?	?	-29%	-99*	/
CCCc1nn2c(=O)cc(COC(=O)c3ccccc3NC(=O)c3ccc(Cl)cc3)nc2s1	-10%	-2%	6%	33	/
C[C@@H]1CN([C@H](C)CO)C(=O)CCCn2nncc2CO[C@@H]1CN(C)C(=O)Nc1ccccc1	/	/	/	-9	/
c1ccc(-c2nc(NC3CCCC3)c3ccccc3n2)cc1	-14%	?	?	20	1.3µM*
CN(C)c1ccc(/C=C/c2c(F)cnc3ccccc23)cc1	7%	-14%	/	/	/
O=C(Nc1ccccc1C(=O)Nc1ccc(Br)cn1)c1ccccc1Cl	/	/	-22%	0	13µM*
COc1cc(C(=O)Nc2ccc(S(=O)(=O)N3CCCCC3C)cc2)cc(OC)c1OC (configuration not stated)	/	/	-9%	?	13µM*
COc1ccc(C(=O)N/C(=C\c2ccco2)C(=O)OCc2ccco2)cc1	-5%	-2%	26%	29	-5%
CCOC(=O)c1ccc2c(c1)N(Cc1ccc(F)cc1Cl)C(=O)c1ccccc1S2	-12%	-10%	-29%	?	/
COC(=O)c1ccc(OCC(O)CN2CCc3cc(OC)c(OC)cc3C2c2ccccc2)cc1 (configuration not stated)	?	-13%	?	-25	7.9µM*
COc1ccc(OC)c(C(=O)CC2OC(=O)c3ccccc32)c1 (configuration not stated)	/	/	14µM*	-90*	8%
COc1ccc(NC(=O)C2Cc3c(-c4ccccc4Oc4ccccc4)ccnc3O2)cn1 (configuration not stated)	-22%	-11%	-25%	-29	/
